This passage reports Potency results from PubChem BioAssay (Tox21).

Inconclusive results are not listed. Active and inactive are the calls of the source. Unless noted, calls come from the whole dose curve.

The nature of test [1]: Nuclear factor erythroid 2-related factor 2/antioxidant responsive element (Nrf2/ARE) small molecule agonists: qHTS cell viability counter screen in human keratinocytes (AID 1919968; active = well fitted curve in the direction sought with a large enough effect in the repeat runs; an effect the other way counts as inactive or inconclusive; note: nearly all actives have a fitted effect of over 55% in size). The method, boiled down: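 Stably transfected HaCaT (KeratinoSens), 1,500/well. Test agents in DMSO were applied for 23 h, 37 C/5% CO2. CellTiter-Fluor was incubated 1 h before the fluorescence read.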
For orientation: Quantitative high-throughput screening tests each substance at several concentrations.

The target in test [2] is Gonadotropin-releasing hormone receptor (Homo sapiens) (UniProt P30968). Nature of the test: Human gonadotropin-releasing hormone receptor (GnRHR) small molecule agonists, calcium flux assay in GnRHR-HEK293 cells (AID 1920063). Note: nearly all actives have a fitted effect of over 35% in size. The method, boiled down:
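Stable human GnRHR HEK293 line. 18 h plating, then calcium dye for 1 h at 37 C. Agonist-mode compound addition from DMSO stocks; fluorescence monitored 3 min.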
(In general: A change in cytosolic calcium serves as a functional read-out for many receptors and channels.)

Test [3] can be described thus: G protein-coupled receptor (GPCR) small molecule agonists, calcium flux assay: HEK293 wild type cell line counter screen (AID 1920065). The method in brief: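 Following 18 h incubation at 37 C/5% CO2, plates got calcium dye for 1 h; compounds, ATP or DMSO were then pinned in and fluorescence followed kinetically (480/540 nm).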
The nature of test [4]: p53 small molecule agonists, cell-based qHTS assay with rat liver microsomes (AID 1963578). The method, boiled down:
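Read-out is beta-lactamase reporter fluorescence (LiveBLAzer, 2 h, room temperature, dark) in p53RE-bla cells treated 16 h at 37 C with compound, rat liver microsomes and NADPH, both 0.5 mg/mL final.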

The nature of test [5]: p53 small molecule agonists, cell-based qHTS assay with human liver microsomes: qHTS cell viability counter screen (AID 1963579). Note: nearly all actives have a fitted effect of over 45% in size. The method in brief: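 Cells carrying the p53 response-element beta-lactamase reporter are treated for 16 h at 37 C with test compounds in the presence of human liver microsomes and NADPH (both 0.5 mg/mL final); ATP-based CellTiter-Glo luminescence then reports viability.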

Test [6] is described as follows: p53 small molecule agonists, cell-based qHTS assay with rat liver microsomes: qHTS cell viability counter screen (AID 1963580). Note: nearly all actives have a fitted effect of over 45% in size. The method in brief: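 After the beta-lactamase ratio was read, CellTiter-Glo was added to the same wells and luminescence measured at 30 min; cells had been treated 16 h at 37 C with compounds, rat liver microsomes and NADPH (0.5 mg/mL final each).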

Test [7] in a line: p53 small molecule agonists, cell-based qHTS assay (AID 1963582; active = well fitted activation curve with a large enough effect in the signal ratio in the repeat runs, not every such curve was filed as active; the % refers to the signal ratio). The method, boiled down: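 Measured: fluorescence from cleaved LiveBLAzer substrate. System: p53RE-bla cells, 16 h compound treatment at 37 C, 2 h substrate step at room temperature.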
The target of test [8] is 5-hydroxytryptamine receptor 2A (Homo sapiens) (UniProt P28223). Nature of the test: 5-hydroxytryptamine receptor 2A (HTR2A) small molecule antagonists, cell-based qHTS assay (AID 1963586). Note: nearly all actives have a fitted effect of over 45% in size. The method, boiled down:
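CHO cells stably expressing human HTR2A were plated for 18 h at 37 C, then loaded with calcium dye for 1 h. Compounds were preincubated 5 min at room temperature before DOI (4 nM solution) was added. Kinetic fluorescence was read for 3 min.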

Test [9] has the same target. Nature of the test: 5-hydroxytryptamine receptor 2A (HTR2A) small molecule agonists, cell-based qHTS assay (AID 1963587). Note: nearly all actives have a fitted effect of over 30% in size. The method, boiled down: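 CHO cells stably expressing human HTR2A, plated 18 h, loaded with calcium dye 1 h at 37 C. Agonist mode: compounds added and intracellular calcium fluorescence recorded kinetically for 2 min at 1 sec intervals.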
The target of test [10] is Muscarinic acetylcholine receptor M1 (Homo sapiens) (UniProt P11229). Nature of the test: Cholinergic receptor muscarinic 1 (CHRM1) small molecule antagonists, cell-based qHTS assay (AID 1963588). Note: nearly all actives have a fitted effect of over 40% in size. The method, boiled down: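 Compounds were tested at 15 concentrations in three independent runs. Dye-loaded CHRM1-CHO cells were exposed 5 min at room temperature before stimulation by acetylcholine added at 50nM. Intracellular calcium was read kinetically on FDSS for 3 min.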
Sequence of Muscarinic acetylcholine receptor M1 (Homo sapiens) (P11229 whole entry, looked up): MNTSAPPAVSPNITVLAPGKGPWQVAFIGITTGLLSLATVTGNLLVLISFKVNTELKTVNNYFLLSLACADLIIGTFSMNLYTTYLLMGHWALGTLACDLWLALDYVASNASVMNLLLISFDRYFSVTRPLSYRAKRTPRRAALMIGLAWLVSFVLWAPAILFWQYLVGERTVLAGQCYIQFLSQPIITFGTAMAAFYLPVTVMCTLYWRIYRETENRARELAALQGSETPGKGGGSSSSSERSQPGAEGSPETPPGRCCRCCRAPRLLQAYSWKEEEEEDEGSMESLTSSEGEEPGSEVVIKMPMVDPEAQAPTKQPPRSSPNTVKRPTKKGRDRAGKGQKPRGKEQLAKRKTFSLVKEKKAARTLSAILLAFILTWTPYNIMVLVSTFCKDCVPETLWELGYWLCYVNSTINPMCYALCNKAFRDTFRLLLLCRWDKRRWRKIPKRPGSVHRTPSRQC

For test [11] the target is unchanged. Briefly: Cholinergic receptor muscarinic 1 (CHRM1) small molecule agonists, cell-based qHTS assay (AID 1963589). Note: nearly all actives have a fitted effect of over 35% in size. The method in brief:
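Kinetic fluorescence (1 s intervals) of calcium-sensitive dye in human M1 CHO cells after compound addition; cells pre-incubated 18 h at 37 C/5% CO2 and dye-loaded 1 h.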

A short description of test [12]: cAMP Responsive Elements (CRE) small molecule agonists, cell-based qHTS assay (AID 1963590). The method in brief:
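Test agents in DMSO were incubated 3 h at 37 C/5% CO2 with CRE-bla HEK 293T cells seeded 18 h earlier; LiveBLAzer B/G FRET substrate was added and read after 2 h at room temperature.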

A short description of test [13]: cAMP Responsive Elements (CRE) small molecule antagonists, cell-based qHTS assay (AID 1963591; active = well fitted inhibition curve with a large enough effect in the signal ratio in the repeat runs, not every such curve was filed as active; the % refers to the signal ratio). The method, boiled down:
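Reporter line CRE-bla HEK 293T in dialyzed-FBS DMEM; cells preincubated 18 h, treated 3 h with compound plus NKH477 (0.25 uM final); LiveBLAzer FRET, 2 h RT.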

Test [14] addresses Beta-2 adrenergic receptor (Homo sapiens) (UniProt P07550). Nature of the test: Adrenergic beta2 receptor (ADRB2) small molecule agonists, cell-based qHTS assay (AID 1963593).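 For activation: CHO cells stably overexpressing human ADRB2.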 Note: potency is the fitted concentration of half-maximal effect. The method in brief: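 CHO cells stably over-expressing ADRB2 were plated overnight at 37C, then dosed with compounds plus a stimulation mix containing 100uM IBMX and 25uM Ro-20-1724 for 0.5hr at room temperature. cAMP was measured by HTRF competition, 1hr.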

For test [15], the target named is D(2) dopamine receptor (Homo sapiens) (UniProt P14416). Briefly: Dopamine D2 receptor (DRD2) small molecule agonists, cell-based qHTS assay (AID 1963594). Note: nearly all actives have a fitted effect of over 35% in size. The method in brief:
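HEK293 cells stably expressing human DRD2, pre-treated with PDE inhibitor Ro20-1724 (0.1 mM final) and compound 10 min at room temperature, then stimulated with NKH477 (200nM […]) for 30 min. cAMP read by HTRF (665/620 nm).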

Test [16] has the same target. Nature of the test: Dopamine D2 receptor (DRD2) small molecule antagonists, cell-based qHTS assay (AID 1963595; active = well fitted inhibition curve with a large enough effect in the signal ratio in the repeat runs, with a control signal flat; the % refers to the signal ratio). The method, boiled down: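 Stable D2 receptor HEK293 line, 24 h after seeding. Compound preincubated 10 min, then quinpirole (12 nM) with forskolin analogue NKH477 (200 nM), 30 min, room temperature. Detection by time-resolved FRET of cAMP.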
Test [17] in a line: p53 small molecule agonists, cell-based qHTS assay with human liver microsomes (AID 1963577). The method, boiled down: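 Compounds act here after metabolic activation: human liver microsomes and NADPH, both at 0.5 mg/mL final, were co-added to p53RE-bla cells. Incubation ran 16 h at 37 C, followed by LiveBLAzer detection.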
A short description of test [18]: p53 small molecule agonists, cell-based qHTS assay: qHTS cell viability counter screen (AID 1963581). Note: nearly all actives have a fitted effect of over 45% in size. The method, boiled down:
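qHTS counter screen: 16 h compound exposure at 37 C of p53RE-bla HCT-116 cells (4,000 per well, seeded 5 h prior), cell viability by ATP luminescence.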

Test [19] deals with Beta-2 adrenergic receptor (Homo sapiens) (UniProt P07550). Briefly: Adrenergic beta2 receptor (ADRB2) small molecule antagonists, cell-based qHTS assay (AID 1963592). Note: nearly all actives have a fitted effect of over 50% in size. Note: potency is the fitted concentration of half-maximal effect. The method in brief: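 Assay format: CHO-ADRB2 cells, 18-20hr seeding at 37C/5% CO2, then compound plus 1nM isoproterenol agonist mix for 0.5hr RT. Homogeneous time-resolved fluorescence cAMP detection after 1hr, expressed as 665/615 nm ratio.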
Sequence of Beta-2 adrenergic receptor (Homo sapiens) (P07550 whole entry, looked up): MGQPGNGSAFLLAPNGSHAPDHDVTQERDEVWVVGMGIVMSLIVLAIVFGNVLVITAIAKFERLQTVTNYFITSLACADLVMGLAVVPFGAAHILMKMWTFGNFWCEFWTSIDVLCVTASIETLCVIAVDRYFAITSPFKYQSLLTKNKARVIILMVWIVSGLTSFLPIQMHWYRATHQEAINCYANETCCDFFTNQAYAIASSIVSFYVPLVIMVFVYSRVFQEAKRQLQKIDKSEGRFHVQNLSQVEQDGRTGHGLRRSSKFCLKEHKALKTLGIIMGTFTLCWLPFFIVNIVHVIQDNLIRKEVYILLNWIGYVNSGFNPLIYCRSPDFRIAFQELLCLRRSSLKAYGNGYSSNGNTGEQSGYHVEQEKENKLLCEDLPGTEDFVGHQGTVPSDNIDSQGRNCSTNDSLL

Test [20] deals with KiSS-1 receptor (Homo sapiens) (UniProt Q969F8). Briefly: Human kisspeptin (KISS1R) small molecule agonists, calcium flux assay in KISS1R-HEK293 cells (AID 1920064; active = well fitted curve in the direction sought with a large enough effect in the repeat runs; an effect the other way counts as inactive or inconclusive). The method in brief: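 After overnight (18 h) culture at 37 C/5% CO2, human KISS1R-HEK293 cells received calcium dye for 1 h, then test compound; emission at 540 nm (excitation 480 nm) was tracked for 3 min.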
Sequence of KiSS-1 receptor (Homo sapiens) (Q969F8 whole entry, looked up): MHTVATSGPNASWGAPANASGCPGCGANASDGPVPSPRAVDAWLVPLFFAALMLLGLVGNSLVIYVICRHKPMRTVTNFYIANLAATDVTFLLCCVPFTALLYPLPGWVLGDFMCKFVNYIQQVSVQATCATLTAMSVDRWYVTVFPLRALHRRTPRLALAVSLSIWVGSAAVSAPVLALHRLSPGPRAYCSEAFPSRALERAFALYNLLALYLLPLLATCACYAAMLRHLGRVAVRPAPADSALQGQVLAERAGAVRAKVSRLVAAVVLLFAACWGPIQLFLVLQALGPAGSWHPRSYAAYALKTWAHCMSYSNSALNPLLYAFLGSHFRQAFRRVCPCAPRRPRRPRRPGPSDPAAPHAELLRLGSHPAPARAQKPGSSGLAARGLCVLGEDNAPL

Sequence of Gonadotropin-releasing hormone receptor (Homo sapiens) (P30968 whole entry, looked up): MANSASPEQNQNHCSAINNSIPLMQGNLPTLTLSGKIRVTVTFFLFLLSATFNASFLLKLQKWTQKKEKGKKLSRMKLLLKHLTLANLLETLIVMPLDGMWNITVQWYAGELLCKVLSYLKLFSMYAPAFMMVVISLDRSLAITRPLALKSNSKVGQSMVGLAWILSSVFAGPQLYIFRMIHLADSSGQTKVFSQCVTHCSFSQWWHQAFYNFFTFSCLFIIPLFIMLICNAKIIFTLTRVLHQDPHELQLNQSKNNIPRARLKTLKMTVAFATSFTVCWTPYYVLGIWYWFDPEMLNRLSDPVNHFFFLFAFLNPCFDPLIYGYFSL
Sequence of 5-hydroxytryptamine receptor 2A (Homo sapiens) (P28223 whole entry, looked up): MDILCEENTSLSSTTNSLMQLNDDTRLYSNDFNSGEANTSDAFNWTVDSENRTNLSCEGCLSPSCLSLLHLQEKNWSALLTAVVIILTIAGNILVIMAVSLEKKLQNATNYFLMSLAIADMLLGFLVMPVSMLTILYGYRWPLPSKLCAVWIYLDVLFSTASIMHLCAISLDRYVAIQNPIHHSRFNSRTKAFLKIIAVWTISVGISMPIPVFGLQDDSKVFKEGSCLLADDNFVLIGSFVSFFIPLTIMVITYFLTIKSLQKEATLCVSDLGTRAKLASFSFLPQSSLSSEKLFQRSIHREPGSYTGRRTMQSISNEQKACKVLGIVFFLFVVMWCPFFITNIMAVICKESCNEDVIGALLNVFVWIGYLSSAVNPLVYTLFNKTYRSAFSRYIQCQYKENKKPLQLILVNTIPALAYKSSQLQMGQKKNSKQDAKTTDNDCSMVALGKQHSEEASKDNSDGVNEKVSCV
Sequence of D(2) dopamine receptor (Homo sapiens) (P14416 whole entry, looked up): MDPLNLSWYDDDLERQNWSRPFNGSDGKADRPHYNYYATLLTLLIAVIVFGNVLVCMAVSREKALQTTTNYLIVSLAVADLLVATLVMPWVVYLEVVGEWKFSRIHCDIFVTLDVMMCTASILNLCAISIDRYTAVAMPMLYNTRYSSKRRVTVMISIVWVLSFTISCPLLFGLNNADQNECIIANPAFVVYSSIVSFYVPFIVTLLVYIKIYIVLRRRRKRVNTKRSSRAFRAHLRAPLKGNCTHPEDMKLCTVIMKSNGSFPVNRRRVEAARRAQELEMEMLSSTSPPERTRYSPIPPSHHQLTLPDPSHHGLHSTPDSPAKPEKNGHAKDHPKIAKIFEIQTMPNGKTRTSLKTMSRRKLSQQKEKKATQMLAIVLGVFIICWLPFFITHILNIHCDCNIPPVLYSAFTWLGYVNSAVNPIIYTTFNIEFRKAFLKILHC

On to `COC(C)(C)CC(C)=O`, for which the Potency result in [1], in test [2], in [3], in [4], in test [5] and in test [6] was “inactive” in each case. Also, the Potency entry in test [7], in test [8], in test [9], in [10], in test [11] and in test [12] was “inactive” throughout. Besides, the Potency result in [13], in [14], in [15] and in [16] was “inactive” each time.

Regarding `C/C(=C\c1ccc(C(=O)O)cc1)c1ccc2c(c1)C(C)(C)CCC2(C)C`, the Potency entry in test [1], in test [2], in [17], in test [5], in test [6] and in [18] was “inactive” in each case. Also, the Potency result in [7], in test [8], in test [9], in [10], in test [11] and in [19] was “inactive” in each case. Moreover, the Potency result in [15] and in test [16] was “inactive” in each case.

As to `CC(C)NC(=O)NC(C)C`, the Potency result in test [1], in test [2], in [3], in test [6], in test [8] and in test [9] was “inactive” throughout. Further, the Potency entry in test [10], in test [11], in test [12], in test [13], in [19] and in test [15] was “inactive” throughout. Further, the Potency result in [16] was “inactive”.

Consider `CCCCC(CC)COC(=O)c1ccccc1C(=O)O` (configuration not stated), for which the Potency entry in test [1], in test [2], in test [3], in test [5], in [6] and in test [9] was “inactive” throughout. Further, the Potency result in [11] is “inactive”.

Consider `Cn1cc(C(=O)[C@@H]2CCc3nc[nH]c3C2)c2ccccc21`, for which the Potency entry in test [1], in test [2], in test [3], in [5], in test [6] and in [18] was “inactive” throughout. In addition, the Potency result in test [10], in test [11], in test [12], in [13], in test [15] and in test [16] was “inactive” each time.

For `CCCCC(CC)CNC(=O)CC(C)OC(=O)CCC(=O)O` (configuration not stated), the Potency result in [1], in [2], in test [3], in [17], in test [4] and in test [5] was “inactive” throughout. Moreover, the Potency entry in test [6], in test [7], in test [8], in test [9], in [10] and in [11] was “inactive” in each case. For the same compound, the Potency result in [12], in [13], in test [19], in [15] and in [16] was “inactive” each time.

`CCCNCC(O)COc1ccccc1C(=O)CCc1ccccc1` (configuration not stated): the Potency result in test [1], in test [2], in test [20], in test [7], in test [12] and in [13] was “inactive” throughout. Also, the Potency result in test [15] and in test [16] was “inactive” throughout. Besides, the Potency in [19] was 0.841 µM (active).

`Cc1ccccc1N=Nc1ccc(N=Nc2c(O)ccc3ccccc23)c(C)c1`: the Potency result in test [1], in test [20], in test [3], in [17], in [4] and in test [5] was “inactive” in each case. Further, the Potency result in test [6], in test [18], in [7], in test [8], in test [9] and in test [10] was “inactive” in each case. Also, the Potency entry in test [11], in test [12], in [13], in [19], in test [14] and in [15] was “inactive” in each case.

As to `Cn1c(=O)c2c(ncn2CCO)n(C)c1=O`, the Potency result in test [1], in test [2], in [20], in test [5], in [6] and in [18] was “inactive” in each case. Besides, the Potency entry in test [9], in test [10], in [11], in test [12], in [13] and in [19] was “inactive” in each case. Besides, the Potency result in test [15] and in test [16] was “inactive” each time.

`O=C(NO)c1ccccc1`: the Potency result in test [1], in test [2], in test [3], in test [4], in test [6] and in test [18] was “inactive” in each case. In addition, the Potency in test [14] was 20.7 µM (active).
